# Laboratory results taken from PubChem BioAssay AID588800 (Johns Hopkins Ion Channel Center, 2011).
# Unmarked numbers belong to inactive results.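 Rule for the calls: active = peak inhibition of the KCNQ2 potassium channel above 30% at some tested dose, plus a fitted dose response curve; inactive = no inhibition at any dose, or no curve.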
# Target: Potassium voltage-gated channel subfamily KQT member 2 (Rattus norvegicus) (UniProt O88943)
# Experiment: rat KCNQ2 channel inhibition, SAR follow-up, selectivity assay for KCNK9 inhibitor project, cell-based, FluxOR thallium flux, CRC set 2 (AID 588800)
# Settings: KCNQ2-expressing cells; series mostly up to 30 µM; thallium flux ratio, lower = inhibition: at the top concentration
# Sequence of Potassium voltage-gated channel subfamily KQT member 2 (Rattus norvegicus) (O88943 whole entry, looked up): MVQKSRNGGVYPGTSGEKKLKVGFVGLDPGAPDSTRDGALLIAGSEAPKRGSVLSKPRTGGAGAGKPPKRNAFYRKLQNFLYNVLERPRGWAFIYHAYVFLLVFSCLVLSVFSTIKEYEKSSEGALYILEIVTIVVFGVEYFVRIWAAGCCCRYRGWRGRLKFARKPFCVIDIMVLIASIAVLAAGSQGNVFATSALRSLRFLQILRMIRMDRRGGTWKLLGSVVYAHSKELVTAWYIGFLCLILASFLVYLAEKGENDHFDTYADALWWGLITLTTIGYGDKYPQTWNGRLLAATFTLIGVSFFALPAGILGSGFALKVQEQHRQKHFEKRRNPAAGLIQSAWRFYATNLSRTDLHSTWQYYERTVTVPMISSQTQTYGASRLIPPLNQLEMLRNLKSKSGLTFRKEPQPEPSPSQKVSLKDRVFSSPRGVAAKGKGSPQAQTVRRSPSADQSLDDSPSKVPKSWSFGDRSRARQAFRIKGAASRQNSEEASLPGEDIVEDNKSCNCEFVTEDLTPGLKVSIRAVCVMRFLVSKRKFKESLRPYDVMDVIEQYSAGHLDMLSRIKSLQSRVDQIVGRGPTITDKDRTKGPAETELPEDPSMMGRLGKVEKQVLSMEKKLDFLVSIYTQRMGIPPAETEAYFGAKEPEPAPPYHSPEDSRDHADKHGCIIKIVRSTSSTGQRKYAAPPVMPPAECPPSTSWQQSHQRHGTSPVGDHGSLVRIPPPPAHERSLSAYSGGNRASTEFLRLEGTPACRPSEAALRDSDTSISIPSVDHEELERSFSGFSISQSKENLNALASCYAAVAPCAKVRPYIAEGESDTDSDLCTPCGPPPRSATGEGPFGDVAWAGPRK
row,Structure (SMILES),"thallium flux ratio, lower = inhibition"
1,COc1cccc(C(=O)Nc2cccc(NC(=O)c3cccc(C)c3)c2)c1,0.169
2,Cc1cccc(C(=O)Nc2cccc(NC(=O)c3ccccc3OCC(C)C)c2)c1,0.148
3,COc1ccc(C(=O)Nc2cccc(NC(=O)c3cccc(C)c3)c2)cc1,0.179
4,O=C(Nc1cccc(NC(=O)c2ccccc2Cl)c1)c1ccccc1,0.169
5,CC(C1CC2CCC1C2)n1c(C2CCOC2)n[nH]c1=S (stereo unspecified),0.177
6,Cc1cccc(C(=O)Nc2cccc(NC(=O)c3cccc(Cl)c3)c2)c1,0.163
7,O=C(Nc1cccc(NC(=O)c2ccncc2)c1)c1ccccc1,0.191
8,COc1ccc(-c2n[nH]c(=S)n2C(C)C2CC3CCC2C3)cc1 (stereo unspecified),0.157
9,COc1ccccc1NC(=O)c1cccc(NC(=O)c2ccccc2C(F)(F)F)c1,0.178
10,CC(C)(C)c1ccc(C(=O)Nc2cccc(NC(=O)c3ccccc3)c2)cc1,0.169
11,COc1ccccc1C(=O)Nc1cccc(NC(=O)c2ccccc2C(C)C)c1,0.177
12,Cc1cccc(S(=O)(=O)Nc2cccc(NC(=O)c3ccccc3)c2)c1,0.195
13,COc1ccccc1C(=O)Nc1cccc(NC(=O)c2cccc(C)c2)c1,0.189
14,CC(C1CC2CCC1C2)n1c(-c2ccccc2Cl)n[nH]c1=S (stereo unspecified),0.165
15,CC(C1CC2CCC1C2)n1c(-c2ccccc2)n[nH]c1=S (stereo unspecified),0.203
16,CCOc1ccccc1NC(=O)c1cccc(NC(=O)c2ccccc2OC)c1,0.178
17,O=C(Nc1ccccc1Cl)c1cccc(NC(=O)C2CCCC2)c1,0.161
18,CCOc1ccccc1C(=O)Nc1cccc(NC(=O)c2ccccc2OC)c1,0.172

row,Structure (SMILES),"thallium flux ratio, lower = inhibition"
1,COc1ccccc1NC(=O)c1cccc(NC(=O)C2CCCC2)c1,0.19
2,Cc1cccc(C(=O)Nc2cccc(NC(=O)c3ccc(C(C)(C)C)cc3)c2)c1,0.244
3,S=c1[nH]nc(-c2ccco2)n1CC1CCCCC1,0.16
4,COc1ccccc1NC(=O)c1cccc(NC(=O)CC2CCCC2)c1,0.162
5,CCOc1ccccc1NC(=O)c1cccc(NC(=O)c2ccc(Cl)cc2)c1,0.18
6,O=C(Nc1cccc(NC(=O)c2ccccc2)c1)c1ccccc1,0.154
7,COc1cccc(C(=O)Nc2cccc(NC(=O)c3ccccc3)c2)c1,0.179
8,CCOc1ccccc1NC(=O)c1cccc(NC(=O)c2ccccc2C(F)(F)F)c1,0.183
9,CCOc1ccccc1C(=O)Nc1cccc(NC(=O)C2CCCC2)c1,0.144
10,Cc1cccc(C(=O)Nc2cccc(NC(=O)c3ccc(C(F)(F)F)cc3)c2)c1,0.16
11,O=C(Nc1cccc(NC(=O)C2CCCCC2)c1)c1ccccc1,0.214
12,CC(c1ccco1)n1c(-c2ccoc2)n[nH]c1=S (stereo unspecified),0.157
13,O=C(Nc1cccc(NC(=O)c2cccc(C(F)(F)F)c2)c1)c1ccccc1,0.145
14,CCOc1ccccc1NC(=O)c1cccc(NC(=O)c2cccc(OC)c2)c1,0.172
15,CCOc1ccccc1NC(=O)c1cccc(NC(=O)c2ccc(C)cc2)c1,0.179
16,CCOc1ccccc1NC(=O)c1cccc(NC(=O)C2CCOC2)c1 (stereo unspecified),0.201
17,COc1ccccc1C(=O)Nc1cccc(NC(=O)c2ccccc2OC(F)(F)F)c1,0.183
18,COc1cccc(OC)c1C(=O)Nc1cccc(NC(=O)c2cccc(C)c2)c1,0.164
